Source: PubChem
Compounds with a hit are over-represented: about 3.2% of the library has one in this group of screens.
EWS-Fli block: EWS/Fli transcriptional activity inhibition; A673 NR0B1-luciferase reporter, viability-normalised; inhibition, % at 12.6 µM; hit rate 0.67% among 350,000;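 active = mean inhibition of at least 50% after viability correction, with every replicate also passing that limit; inconclusive = mean reaches 50% but only one of two replicates passes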;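 note: firefly luciferase signal divided by Alamar Blue viability fluorescence both relative to DMSO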
LGR2 antag: inhibitors of bursicon-induced Drosophila LGR2 receptor cAMP signaling; inhibition, % at 9.99 µM; hit rate 0.35% among 380,000; AID 720647; HEK293 LGR2, CRE-luciferase, bursicon-stimulated, 4 h;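 active = drop in luminescence signal, shown as inhibition above about 50% in the replicate tests, limit read from the data, passing the limit was not always enough; inconclusive = probably only some replicates passing the limit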;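 note: agonist challenge used bursicon conditioned medium at about half maximal strength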
PAX8 inh HTS: inhibitors of PAX8 transcriptional activity in RMG-I cells | AID 652154 | RMG-I TPO-luciferase reporter, SteadyGlo, 24 h | hit rate 1.2% among 360,000 | inhibition, % at 12.6 µM;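 active = mean replicate inhibition at least 60% with every replicate also reaching 60%; inconclusive = only one of the two criteria is met; inactive = mean below 60% and not all replicates reaching 60%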;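 note: luciferase light reporting Pax8 driven TPO promoter activity; plate controls were median of neutral control wells for no effect and mitoxantrone controls for full effect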
EBV LMP1 NFkB: reduces LMP1-driven NF-kappaB luciferase signal | inhibition, % at 12.5 µM | AID 504558 | hit rate 0.69% among 350,000 | LMP1-induced NF-kappaB luciferase reporter cells, luminescence; in the data active = inhibition above about 41%; inconclusive = no clear call, values can overlap the other calls;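 note: 0% = neutral control wells and 100% = reference inhibitor control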
TROY signal inh: inhibitors of TROY-dependent NF-kB signaling; hit rate 0.98% among 360,000; Q293 LMP1-TROYcd NF-kB luciferase reporter, 4 h; inhibition, % at 10 µM;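 active = compounds whose plate-normalised and pattern-corrected inhibition of the luciferase reporter signal at the single screening dose is 50% or more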
TWEAK-Fn14 inh: TWEAK-Fn14 signaling inhibition. TWEAK-stimulated Fn14 reporter cells, luciferase luminescence, 8 h. inhibition, % at 10 µM. hit rate 2% among 360,000. AID 1159606; in the data active = inhibition above about 50%
* marks the source's active call; other numbers are inactive results.

Results for CC1CCC(=C(C#N)c2nc(-c3cc4ccccc4oc3=O)cs2)CC1 (stereo not given) ?
EBV LMP1 NFkB: -40.7; TROY signal inh: 47.2; TWEAK-Fn14 inh: 54.0*

How did COc1cc(NS(C)(=O)=O)c(OC)cc1NC(=O)c1ccccc1 do in these assays?
PAX8 inh HTS: -6.1; EBV LMP1 NFkB: -24.6; TROY signal inh: -14.4; TWEAK-Fn14 inh: 57.3*

What do the screens show for `Cc1ccc(-n2nnnc2CNC(=O)c2ccc([N+](=O)[O-])o2)cc1C`?
EWS-Fli block: 25.6; LGR2 antag: 7.1; PAX8 inh HTS: 84.3*; EBV LMP1 NFkB: -39.5; TROY signal inh: 14.9; TWEAK-Fn14 inh: 25.2

Results for COCC#Cc1ccc2c(c1)O[C@@H](CN(C)S(C)(=O)=O)[C@@H](C)CN([C@@H](C)CO)S2(=O)=O ?
EWS-Fli block: -14.2; LGR2 antag: 3.8

How did COc1ccc(O)c(C(=O)c2cnn(-c3ccccc3)c2)c1 do in these assays?
EWS-Fli block: -68.0; LGR2 antag: -45.3; PAX8 inh HTS: -38.6; EBV LMP1 NFkB: -21.6; TROY signal inh: -26.5; TWEAK-Fn14 inh: -2.6

What do the screens show for `CC(C)NC(=O)Nc1ccc2c(c1)C(=O)N([C@@H](C)CO)C[C@H](C)[C@@H](CN(C)S(C)(=O)=O)OCCCC[C@@H](C)O2`?
EWS-Fli block: -3.0; LGR2 antag: 6.2; PAX8 inh HTS: -11.5

How did COc1cc(C(C)=O)ccc1OCC(=O)Nc1ccc(C)c(S(=O)(=O)N2CCCCCC2)c1 do in these assays?
EWS-Fli block: 5.5; LGR2 antag: 45.4; PAX8 inh HTS: 22.0; EBV LMP1 NFkB: 25.7; TROY signal inh: 62.7*; TWEAK-Fn14 inh: 83.8*

How did O=C(NCC(c1cccs1)N1CCOCC1)c1ccc(OCc2ccccc2)cc1 (stereo not given) do in these assays?
EWS-Fli block: -7.9; LGR2 antag: -6.0; PAX8 inh HTS: -17.5; EBV LMP1 NFkB: -0.3; TROY signal inh: -4.1; TWEAK-Fn14 inh: -9.2

How did C[C@@H]1CCCCO[C@@H](CN(C)Cc2ccc(C(F)(F)F)cc2)[C@@H](C)CN([C@@H](C)CO)C(=O)c2cc(NC(=O)CCC(F)(F)F)ccc2O1 do in these assays?
EWS-Fli block: 4.7; LGR2 antag: 18.3; PAX8 inh HTS: 71.6*

How did COc1ccc(NC(=O)N(C)C[C@@H]2OCc3ccccc3-c3c(n(C)c4ccccc34)C(=O)N([C@@H](C)CO)C[C@H]2C)cc1 do in these assays?
EWS-Fli block: 12.3; LGR2 antag: 6.1

How did Cc1oc(-c2cccc3ccccc23)nc1CN1CCN(c2ncnc3ccccc23)CC1 do in these assays?
EWS-Fli block: 20.2; LGR2 antag: 33.5; PAX8 inh HTS: 24.9; EBV LMP1 NFkB: 23.6; TROY signal inh: 41.9; TWEAK-Fn14 inh: 68.8*

What do the screens show for `COc1ccc(/C=N/Nc2nncc3ccccc23)cc1`?
EWS-Fli block: 66.9*; LGR2 antag: -60.6; PAX8 inh HTS: 6.3; EBV LMP1 NFkB: -4.2; TROY signal inh: -2.9; TWEAK-Fn14 inh: 43.1

How did COc1ccc(C(=O)N/N=C/c2cccc3cccnc23)cc1 do in these assays?
EBV LMP1 NFkB: 3.3; TWEAK-Fn14 inh: 105.2*

Results for COc1ccc2[nH]c3c(NCCC4=CCCCC4)ncnc3c2c1 ?
EWS-Fli block: -40.2; LGR2 antag: 13.7; PAX8 inh HTS: -29.1; EBV LMP1 NFkB: 21.2; TROY signal inh: 27.9; TWEAK-Fn14 inh: 79.1*

How did Cc1cc(N)n2ncc(-c3ccccc3)c2n1 do in these assays?
EBV LMP1 NFkB: -39.1; TROY signal inh: -44.8; TWEAK-Fn14 inh: -8.9

What do the screens show for `CCCCCc1ccc(OCCCC[n+]2ccc(C)cc2)c(CCCCC)c1`?
EWS-Fli block: 32.7; LGR2 antag: 54.3*; PAX8 inh HTS: 73.8*; EBV LMP1 NFkB: 20.0; TROY signal inh: 50.3*; TWEAK-Fn14 inh: 68.4*

Results for Cc1c(C(=O)Nc2ccccc2)cnn1-c1ccccc1 ?
EWS-Fli block: -109.9; LGR2 antag: -73.2; PAX8 inh HTS: -166.6; EBV LMP1 NFkB: -20.0; TROY signal inh: -18.8; TWEAK-Fn14 inh: -5.8

Results for C[C@H](CO)N1C[C@H](C)[C@@H](CN(C)Cc2ccc(Cl)c(Cl)c2)Oc2ccc(NC(=O)CCCCCC(=O)Nc3ccccc3N)cc2CC1=O ?
EWS-Fli block: inconclusive; LGR2 antag: -1.2; PAX8 inh HTS: 29.3

Results for CC(C)(C)c1ccc(/C=N/NC(=O)c2ccccn2)cc1 ?
EWS-Fli block: 46.9; LGR2 antag: 86.4*; PAX8 inh HTS: -5.1; EBV LMP1 NFkB: 12.9; TROY signal inh: 52.3*; TWEAK-Fn14 inh: 71.0*

What do the screens show for `COc1cccc(CN2CCC3(CC2)CN(C(=O)C2CC2)[C@H](CO)c2[nH]c4cc(OC)ccc4c23)c1`?
EWS-Fli block: -2.6; LGR2 antag: 14.7

Results for CS(=O)(=O)N1CC(=O)N2[C@@H](CO)[C@H](c3ccc(C#CCC4CCCC4)cc3)[C@@H]2C1 ?
EWS-Fli block: -3.6; LGR2 antag: 0.9; PAX8 inh HTS: -2.2

What do the screens show for `CC(=O)N1CC2(C1)[C@H](c1ccccc1)[C@H](CO)N2S(=O)(=O)c1ccccc1`?
EWS-Fli block: -2.7; LGR2 antag: -16.2; PAX8 inh HTS: 1.1

How did O=C(/C=C/c1ccc(N2CCC(c3ccccc3)=N2)cc1)c1ccccc1 do in these assays?
EWS-Fli block: -32.3; LGR2 antag: -10.6; PAX8 inh HTS: -0.3

Results for COc1cccc(/C=N/NC(=O)c2ccccc2)c1OS(=O)(=O)c1ccccc1 ?
EWS-Fli block: 2.0; LGR2 antag: 9.2; PAX8 inh HTS: 10.0; EBV LMP1 NFkB: 0.8; TROY signal inh: -28.9; TWEAK-Fn14 inh: 76.4*

How did C[C@H](CO)N1C[C@H](C)[C@@H](CN(C)S(=O)(=O)c2ccc(Cl)cc2)OCCCC[C@H](C)Oc2ccc(NS(=O)(=O)c3cccs3)cc2C1=O do in these assays?
EWS-Fli block: 18.5; LGR2 antag: 4.8; PAX8 inh HTS: 79.8*

What do the screens show for `O=C1C(C=NCCCN2CCOCC2)=C(O)c2ccccc21`?
EBV LMP1 NFkB: -3.1; TROY signal inh: 58.4*; TWEAK-Fn14 inh: 20.7

How did COc1ccc(NC(=O)C2Cc3c(-c4ccccc4Oc4ccccc4)ccnc3O2)cc1OC (stereo not given) do in these assays?
EWS-Fli block: 17.4; LGR2 antag: 29.6; PAX8 inh HTS: 29.9; TROY signal inh: 42.7; TWEAK-Fn14 inh: 63.4*

How did c1ccc(-c2nc3ccccc3[nH]2)cc1 do in these assays?
EWS-Fli block: -91.8; LGR2 antag: -40.1; PAX8 inh HTS: -201.2; EBV LMP1 NFkB: -23.7; TROY signal inh: -57.4; TWEAK-Fn14 inh: 7.6

How did Cc1cccc(C(=O)N[C@H](C(=O)Nc2nnc(C3CC3)s2)C(C)C)c1 do in these assays?
LGR2 antag: -2.5; PAX8 inh HTS: 15.7; EBV LMP1 NFkB: 5.2; TROY signal inh: 0.5; TWEAK-Fn14 inh: 11.6

How did Cc1ccccc1/C=C/C12NC(=O)CN1c1ccccc1C2(C)C (stereo not given) do in these assays?
EWS-Fli block: -29.3; LGR2 antag: -14.7; PAX8 inh HTS: 15.7; EBV LMP1 NFkB: -6.0; TROY signal inh: 29.3; TWEAK-Fn14 inh: 56.5*
